NR5A2 inv ag – NR5A2 inverse agonism in reporter assay. O00482. HEK293T StAR-luciferase reporter, LRH-1 transfected, 24 h. inhibition, % at 3.6 µM. 360,000 compounds, 0.13% hits. AID 602396;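 active = inhibition above the mean inhibition of all tested compounds plus 3 SD, cut at about 73% in these data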;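 note: 0% = DMSO wells and 100% = reporter-only cells lacking LRH-1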
Gli-Sufu antag – Gli-Sufu pathway antagonism; Sufu-KO-LIGHT fibroblasts, Gli luciferase reporter luminescence; inhibition, % at 5 µM; 340,000 compounds, 0.74% hits; AID 588413;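 active = inhibition above about 55%, limit read from the data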;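 note: 0% = DMSO-treated cells and 100% = wells with medium but no cells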
SRC2 inh – inhibits human steroid receptor coactivator 2. 370,000 compounds, 0.17% hits. Q15596. HEK293 GAL4-SRC2 luciferase reporter, luminescence. AID 651957. inhibition, % at 9 µM;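 active = inhibition above the mean inhibition of all tested compounds plus 3 SD, set per campaign, cut at about 52% in these data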;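 note: 0% = DMSO treated cells and 100% = cells given Gossypol at 36 µM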
SRC1 inh – human NCOA1 inhibition; Q15788; 360,000 compounds, 0.12% hits; HEK293 GAL4-SRC1 luciferase reporter, luminescence; inhibition, % at 3.6 µM;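 active = inhibition above the campaign mean plus 3 SD, with each screening campaign given its own cutoff, cut at about 60% in these data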;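 note: 0% = DMSO treated cells and 100% = gossypol at 36 µM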
SRC3 inh – inhibitors of human steroid receptor coactivator 3 (SRC3); 360,000 compounds, 0.17% hits; inhibition, % at 3.6 µM; Q9Y6Q9; AID 588352; HEK293 GAL4-SRC3 luciferase reporter, luminescence;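 active = inhibition above a per-campaign cutoff, the mean of all compounds plus 3 SD, cut at about 60% in these data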;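 note: 0% = DMSO-treated cells and 100% = gossypol-treated cells at 36 µM; higher means less SRC3-driven luciferase light from the GAL4 reporter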
NR2F2 inh – inhibitors of human COUP-TFII (NR2F2); P24468; HEK293T NGFI-A luciferase reporter, luminescence; inhibition, % at 8.6 µM; 370,000 compounds, 0.7% hits; AID 686940;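 active = inhibition above a per-plate cutoff, mean inhibition of test wells between control levels plus 3 SD, cut at about 38% in these data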;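 note: cells cotransfected with COUP-TFII expression vector driving the NGFI-A reporter; 0% = median of COUP-TF2 test wells and 100% = reporter-only cells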
Gal4-VP16 ctr – inhibits VP16 reporter, flagging COUP-TFII antagonist hits. inhibition, % at 8.5 µM. 2,500 compounds, 25% hits. shares compounds with NR2F2 inh. HEK293 Gal4-VP16 luciferase reporter, luminescence. AID 687007; in the data active = inhibition above about 13%
COUP-TFII conf – COUP-TFII (NR2F2) inhibition, confirmation assay. shares compounds with NR2F2 inh. HEK293 NGFI-A luciferase reporter, luminescence. inhibition, % at 8.5 µM. 2,500 compounds, 45% hits. AID 687008;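 active = mean inhibition over three repeats above a set limit taken from the earlier primary screen, cut at about 38% in these data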;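 note: 100% = cells given the luciferase reporter alone without the COUP-TF2 vector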
An asterisk follows results filed as active; x = not tested or not shown. Most compounds without a hit are left out; they make up all but 1.2% or so of the library.

SMILES	NR5A2 inv ag	Gli-Sufu antag	SRC2 inh	SRC1 inh	SRC3 inh	NR2F2 inh	Gal4-VP16 ctr	COUP-TFII conf
CN(C)C(CNC(=O)c1cc(S(=O)(=O)N(C)c2ccccc2)ccc1Cl)c1cccs1 (stereo not drawn)	-22.1	10.4	6.6	12.1	9.8	40.5*	8.9	15.1
Nc1nc2c(ncn2[C@@H]2O[C@H](C(=O)NCC3CCCCC3)[C@@H](O)[C@H]2O)c(=O)[nH]1	x	x	-8.7	x	x	-1.4	x	x
CN(C)/C=C/c1c([N+](=O)[O-])c2ccc(O)cc2n1-c1ccccc1	6.1	-13.8	22.9	6.2	29.2	40.0*	-0.8	10.4
CCCCNC(=O)C1(C)CCCCN1C(=O)c1ccc2c(c1)C(C)(C)CCC2(C)C (stereo not drawn)	24.6	x	20.7	25.1	-12.4	37.9*	-4.3	29.4
CC(=O)Nc1ccc(SCC(=O)c2cc(C)n(-c3ccccc3F)c2C)cc1	55.2	41.4	39.2	41.0	52.5	66.9*	35.0*	64.3*
O=C(NS(=O)(=O)c1cccc(F)c1)[C@H]1O[C@@H](n2ccc(=O)[nH]c2=O)[C@H](O)[C@@H]1O	x	x	-26.1	x	x	-2.0	x	x
FC(F)(F)c1ccccc1Cn1ccc2ccc(-c3ccc4ccn(Cc5ccccc5C(F)(F)F)c4c3)cc21	x	x	-13.0	x	x	-14.3	x	x
CCN(c1ccc(OC)cc1)c1ncnc2nc[nH]c12	22.1	-25.1	49.3	65.6*	49.4	37.6*	2.8	16.6
COC(=O)[C@]12C[C@H](CC(=O)NCCCN3CCCC3=O)C(=O)N(Cc3cccc4ccccc34)C1=C[C@H](C(C)C)O[C@@H]2C1CC1	x	x	5.9	x	x	0.1	x	x
COc1ccccc1-c1cc2nc(-c3ccccc3)cc(N3CCN(C(=O)c4ccoc4)CC3)n2n1	36.3	x	14.0	24.1	29.2	87.4*	9.9	60.2*
COc1ccc(COC(=O)C2=C(C)NC(=O)NC2c2ccc(F)cc2)cc1 (stereo not drawn)	18.4	0.1	41.5	21.7	40.8	39.0*	-4.9	7.1
CC(=O)Nc1ccccc1OCC(=O)c1cc(C)n(Cc2cccs2)c1C	63.0	79.4*	7.8	26.8	28.2	73.1*	1.5	80.9*
COc1cccc(CNc2nc(NCC3CC3)nc3ccsc23)c1	23.6	x	6.1	16.7	3.7	43.1*	-1.4	19.9
Cc1ccc(C#N)c(SCc2cc3c(cc2Cl)OCO3)n1	11.2	-3.3	-24.5	-2.6	5.0	-3.0	x	x
COc1ccc(CN(C)C(=O)c2ccc(OCC(=O)Nc3cccc(C(F)(F)F)c3)c(OC)c2)cc1	37.1	x	30.7	31.1	39.4	63.9*	-2.0	48.2*
O=C(Nc1ccc(CN2CCS(=O)(=O)CC2)cc1)c1ccc(C(F)(F)F)cc1	17.4	5.1	15.3	15.4	13.2	50.5*	12.9	31.7
COc1cc(C=c2c3ccccc3n3c2cc(-c2ccccc2)[n+]3C)cc(OC)c1OC	10.3	13.9	-2.8	-9.3	12.6	38.3*	-0.8	6.9
Cc1ccccc1C(=O)N[C@H](C(=O)N1CCC[C@H]1C(=O)NCCc1ccccc1Cl)c1ccccc1	x	x	-13.4	x	x	15.5	x	x
Cc1cc(Br)cn2c(Cc3ccccc3C(F)(F)F)c(-c3ccc(F)cc3)nc12	x	x	8.0	x	x	3.5	x	x
COc1ccc2c(/C=C/c3cc[n+](C)cc3)c[nH]c2c1	41.6	9.3	16.5	13.0	29.9	38.2*	7.3	38.9*
C[C@H](CO)N1C[C@H](C)[C@@H](CN(C)C(=O)Nc2ccc(C(C)(C)C)cc2)OCc2cn(nn2)CCCC1=O	x	x	-3.3	x	x	4.4	x	x
Fc1ccc(-c2ccc3c(n2)CCCN3Cc2ccccc2C(F)(F)F)cc1	x	x	-45.9	x	x	0.6	x	x
N#Cc1c(NCc2ccccc2)ccnc1NCc1cccnc1	23.0	37.0	28.1	4.8	28.1	44.0*	1.9	42.2*
Cc1c(CCC(=O)O)c(=O)oc2cc3oc4c(c3cc12)CCCC4	14.0	18.0	64.0*	-20.4	13.8	42.4*	58.8*	50.4*
Cc1c(C(=O)NCc2ccc(Cl)c(Cl)c2)sc(=O)n1Cc1ccc(C(=O)N(C)C)cc1	31.7	x	-4.6	-4.1	21.6	49.5*	0.6	4.2
SMILES	NR5A2 inv ag	Gli-Sufu antag	SRC2 inh	SRC1 inh	SRC3 inh	NR2F2 inh	Gal4-VP16 ctr	COUP-TFII conf
COC(=O)C1CN(Cc2ccc(F)cc2)CCS(=O)(=O)N1Cc1ccccc1 (stereo not drawn)	x	x	23.4	x	x	-12.7	x	x
Cc1cc(C)n2c(Nc3ccc4c(c3)OCCO4)c(-c3ccc(C)o3)nc2n1	-61.5	3.0	-44.1	-59.7	-81.3	-63.2	x	x
COc1ccc(CNC(=O)Cc2nn(C)c(=O)c3ccccc23)cc1	21.7	50.0	10.6	10.1	14.4	49.1*	4.0	24.2
Cc1ccc(NC(=O)c2cnc(N3CCN(c4ccccn4)CC3)c3ccccc23)c(Br)c1	20.9	32.9	18.0	37.1	27.0	38.3*	-6.2	39.2*
CCCCCCCCN1C(=O)[C@@H](CC(=O)NCCC(C)C)C[C@@]2(C(=O)OC)C1=C[C@H](C(C)C)O[C@@H]2C1CC1	x	x	9.4	x	x	13.0	x	x
Cc1cc(O)cc(=O)n1-c1cccc(Br)c1	x	x	14.4	x	x	-6.7	x	x
Cc1ccc(C(=O)c2cccc(N)c2)cc1C	23.2	13.7	79.5*	27.5	31.5	71.6*	61.7*	40.9*
CC[n+]1ccc(/C=C/c2c[nH]c3ccccc23)cc1	46.7	46.2	16.2	28.1	38.1	50.7*	4.3	27.9
O=[N+]([O-])c1cncc2[nH]cnc12	x	x	-23.9	x	x	-8.5	x	x
COc1ccc(C(O)c2nc3ccccc3n2C)cc1OC (stereo not drawn)	17.7	27.7	-8.3	15.3	21.3	47.5*	1.2	31.8
Cc1oc(-c2ccc(Cl)cc2)nc1CS(=O)CC(=O)NCCCN1CCN(Cc2ccccc2)CC1 (stereo not drawn)	34.1	38.7	30.8	35.2	31.5	61.9*	7.6	64.6*
Cc1cccc(NC(=O)CSc2nnc(-c3cccnc3)n2Cc2ccco2)c1C	x	x	3.2	x	x	18.2	x	x
CC(=O)Nc1ccc(SCC(=O)c2cc(C)n(Cc3cccs3)c2C)cc1	52.9	43.3	30.6	44.3	39.4	66.8*	12.1	73.2*
CCC(C)(C)c1ccc(OCCCC[n+]2cccc(C)c2)c(C(C)(C)CC)c1	55.7	87.4*	-11.4	2.8	49.4	62.3*	3.3	38.0*
Cn1c(N2CCN(C(=O)NCc3ccccc3)CC2)nc2ccccc21	0.5	9.7	-0.5	3.1	4.5	13.1	x	x
Cc1ccc(O)c(/C=N/NC(=O)c2[nH]ncc2Br)c1	15.3	-9.0	-14.6	-27.5	-10.1	-8.8	x	x
CC1CCN(c2ccc(C(=O)O)cc2NS(=O)(=O)c2ccccc2[N+](=O)[O-])CC1	x	x	-4.1	x	x	11.9	x	x

Assay outcomes: PubChem BioAssay, several laboratories
